MCL1-BIM inh – inhibitors of human MCL1 binding to BIM-BH3 peptide | GST-MCL1 / FITC-Bim-BH3 fluorescence polarization | inhibition, % at 10.9 µM | 320,000 tested, 0.68% active | AID 2057;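 active = inhibition above the mean inhibition of all tested compounds plus 3 SD, set per campaign, cut at about 40% in these data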;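 note: 0% = DMSO wells and 100% = unlabeled Bim-BH3 peptide control; higher means more loss of mP so more displacement of Bim peptide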
EBV gp42 inh – EBV gp42 inhibition | Q1HVG2 | Fluorescence polarization binding assay, mP read-out | inhibition, % (tested at 21.74 µM) | 220,000 tested, 0.42% active | AID 1085; in the data active = inhibition above about 50%
E coli Lon inh – E. coli protease La inhibition; 360,000 tested, 0.42% active; purified E. coli Lon protease, fluorescence polarization; inhibition, % at 7.94 µM; P0A9M0; in the data active = inhibition above about 13%, passing the limit was not always enough;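 note: 0% = enzyme with probe and DMSO and 100% = no enzyme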
GLD-1 TGE inh – GLD-1-TGE RNA interaction inhibition (C. elegans). 320,000 tested, 0.44% active. inhibition, % at 5.96 µM. purified GLD-1 + fluorescein TGE RNA, fluorescence polarization. Q17339. AID 2280;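 active = percent inhibition above a per-plate cutoff, the plate mean of test compounds plus 3 SD, cut at about 30% in these data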;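 note: 0% = DMSO wells with GLD-1 and probe and 100% = wells lacking GLD-1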
Target sequence (Q17339 whole entry, looked up): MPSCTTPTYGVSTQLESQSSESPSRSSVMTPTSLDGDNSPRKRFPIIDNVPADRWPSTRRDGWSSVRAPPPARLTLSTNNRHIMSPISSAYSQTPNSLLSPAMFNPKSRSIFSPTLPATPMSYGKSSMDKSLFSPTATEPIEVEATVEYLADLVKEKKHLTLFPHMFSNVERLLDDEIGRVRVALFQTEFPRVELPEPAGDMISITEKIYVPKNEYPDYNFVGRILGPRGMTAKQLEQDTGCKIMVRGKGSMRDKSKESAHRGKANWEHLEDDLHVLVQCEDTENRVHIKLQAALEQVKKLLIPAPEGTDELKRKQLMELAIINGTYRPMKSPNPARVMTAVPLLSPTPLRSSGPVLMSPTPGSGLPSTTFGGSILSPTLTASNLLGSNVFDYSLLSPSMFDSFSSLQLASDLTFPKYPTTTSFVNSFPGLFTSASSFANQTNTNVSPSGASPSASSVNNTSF
MEX-5 binding – C. elegans MEX-5 TCR-2 RNA binding activity; Q9XUB2; MEX-5/FITC-TCR2 RNA binding, fluorescence polarization; stronger effect = lower value; activity score (negative = inhibition of binding), % at 10 µM; 300,000 tested, 0.38% active;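 active = inhibition past about -25% in most replicates, and total fluorescence under double the plate's negative control median, limit read from the data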;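 note: 0% = DMSO and -100% = 5 µM competing unlabeled TCR2 RNA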
Bcl-xL primary – inhibitors of human Bcl-xL. Q07817. GST-Bcl-xL / FITC-Bim BH3 peptide fluorescence polarization. inhibition, % at 10.9 µM. 320,000 tested, 0.7% active. AID 2129;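 active = inhibition above the mean of all tested compounds plus 3 SD, cutoff set per campaign, cut at about 30% in these data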;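 note: 0% = DMSO wells and 100% = unlabeled Bim-BH3 peptide competitor; inhibitors lower millipolarization by displacing the labeled peptide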
Bcl-xL conf – Bcl-xL (human) inhibition, MCL1 counter-screen confirmation; GST-Bcl-xL / FITC-Bim BH3 peptide FP binding; shares compounds with MCL1-BIM inh; 1,700 tested, 54% active; inhibition, % at 10.9 µM;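 active = inhibition above a cutoff equal to the mean inhibition of all tested compounds plus 3 SD, cut at about 30% in these data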;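 note: 0% = DMSO wells and 100% = unlabeled Bim BH3 control peptide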
MCL1 BIM confirm – MCL1-BIM-BH3 interaction inhibition, confirmation | inhibition, % at 10.9 µM | GST-MCL1 / FITC-Bim-BH3 fluorescence polarization | shares compounds with MCL1-BIM inh | AID 2168 | 1,700 tested, 61% active;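 active = inhibition above the average of all tested compounds plus 3 SD, cut at about 40% in these data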;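 note: 0% = DMSO wells and 100% = unlabeled Bim-BH3 control peptide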
* = called active by the depositor. A selection: hits, their analogues and other compounds. The true share with any hit is near 1.5%.

For Cc1ccsc1C(=O)Nc1ccc(S(=O)(=O)N2CCOCC2)cc1 the results were MCL1-BIM inh -1, E coli Lon inh 1, GLD-1 TGE inh 2 and Bcl-xL primary -3.
For COCc1cc(C)n(CC(=O)Nc2cc(C)cc(C)c2)c(=O)c1C#N the results were MCL1-BIM inh 12, EBV gp42 inh -8, E coli Lon inh -5, GLD-1 TGE inh 4, MEX-5 binding -1 and Bcl-xL primary 4.
Screening Cc1cc(O)c(CN(C)C)c2c1C(=O)/C(=C/c1ccco1)O2 returned MCL1-BIM inh 61*, E coli Lon inh -24, GLD-1 TGE inh 26, MEX-5 binding -37*, Bcl-xL primary 62*, Bcl-xL conf 78* and MCL1 BIM confirm 89*.
For Nc1nonc1-c1nc2ccccc2n1CC(=O)N/N=C/c1ccc(-c2ccccc2C(=O)O)o1 the results were MCL1-BIM inh 16, EBV gp42 inh -11, E coli Lon inh -10, GLD-1 TGE inh 0, MEX-5 binding -3 and Bcl-xL primary 17.
For O=C(N/N=C/c1ccccc1[N+](=O)[O-])c1ccc(COc2ccccc2-c2ccccc2)cc1 the results were MCL1-BIM inh -7, EBV gp42 inh 0, E coli Lon inh 1, GLD-1 TGE inh 1, MEX-5 binding 1 and Bcl-xL primary 0.
For CC1(C(=O)NNC(=O)c2ccc(=O)oc2)CC1Br (stereo not drawn) the results were MCL1-BIM inh 58*, EBV gp42 inh 33, E coli Lon inh -43, GLD-1 TGE inh 29, MEX-5 binding -13, Bcl-xL primary 37*, Bcl-xL conf 41* and MCL1 BIM confirm 52*.
O=c1c2cc3c(=O)n(-c4ccccc4O)c(=O)c3cc2c(=O)n1-c1ccccc1O was read as MCL1-BIM inh 7, EBV gp42 inh -5, E coli Lon inh -1, GLD-1 TGE inh 2, MEX-5 binding 1 and Bcl-xL primary 1.
For CC(C)C1OC2(C)OC(=N)C1(C#N)C(C#N)(C#N)C2c1ccccc1 (stereo not drawn) the results were MCL1-BIM inh 103*, EBV gp42 inh 31, E coli Lon inh 26, GLD-1 TGE inh 79*, MEX-5 binding -6, Bcl-xL primary 80*, Bcl-xL conf 32* and MCL1 BIM confirm 48*.
For CCN1c2ccccc2N(C)C1(C)c1ccccc1 (stereo not drawn) the results were MCL1-BIM inh 94*, EBV gp42 inh 34, E coli Lon inh 28, GLD-1 TGE inh 66*, Bcl-xL primary 88*, Bcl-xL conf 61* and MCL1 BIM confirm 98*.
CC(C)(C)c1cc[n+](-c2[nH]c(=O)sc2/C=N/N=C(\[O-])c2cccnc2)cc1 was read as MCL1-BIM inh -1, E coli Lon inh 3, GLD-1 TGE inh 2, MEX-5 binding -1 and Bcl-xL primary 2.
Screening C=CCOc1ccc(C2C(C(=O)c3cccs3)=C(O)C(=O)N2c2nnc(C)s2)cc1 (stereo not drawn) returned MCL1-BIM inh 100*, E coli Lon inh 13, GLD-1 TGE inh 74*, MEX-5 binding -30*, Bcl-xL primary 100*, Bcl-xL conf 90* and MCL1 BIM confirm 115*.
`Cn1cccc1/C=C1\SC(=Nc2ccccc2)NC1=O` gave MCL1-BIM inh 6, EBV gp42 inh -7, E coli Lon inh -1, GLD-1 TGE inh 1, MEX-5 binding 0 and Bcl-xL primary 4.
Screening COc1ccc(OC)c2[nH]c(=O)c(CCNS(=O)(=O)c3ccc(Cl)cc3)cc12 returned MCL1-BIM inh 44*, EBV gp42 inh 4, E coli Lon inh -10, GLD-1 TGE inh -11, Bcl-xL primary 1, Bcl-xL conf 6 and MCL1 BIM confirm 3.
`N#C/C(=C\c1cccs1)C(=O)Nc1ccccn1` gave MCL1-BIM inh 57*, EBV gp42 inh 24, E coli Lon inh 10, GLD-1 TGE inh 30, MEX-5 binding -20, Bcl-xL primary 55*, Bcl-xL conf 49* and MCL1 BIM confirm 71*.
`CCCCC[C@H](C)N1C[C@@H](COCc2ccccc2)Oc2cc(N3CCC[C@@H]3COC)ccc2S1(=O)=O` gave E coli Lon inh -3.
N=C1/C(=C\c2coc3ccccc3c2=O)C(=O)N=C2SC=CN12 was read as MCL1-BIM inh 60*, EBV gp42 inh 47, E coli Lon inh -152, GLD-1 TGE inh 51*, MEX-5 binding inconclusive, Bcl-xL primary 55*, Bcl-xL conf 61* and MCL1 BIM confirm 70*.

High-throughput results deposited in PubChem BioAssay by several laboratories.
